Results published in PubChem BioAssay AID1345083 (National Center for Advancing Translational Sciences (NCATS), 2018).
The campaign covered roughly 94,000 compounds. About 6,200 (6.6%) were called active. A call without a number means that no potency is given here. Not shown: some 31% with an inconclusive outcome. Calls come from the whole dose curve; as a rule, active = well fitted inhibition curve with a large enough effect; inconclusive = small, poorly fitted or top-dose-only effect; inactive = flat fitted curve, though single readings scatter. This excerpt belongs to a sample that is enriched for actives.
Potency is the fitted concentration of half-maximal effect.

Assay: Cytotoxic Profiling in HEK 293 Cell Line of Diverse Libraries Using Quantitative High-Throughput Screening; note: nearly all actives have a fitted effect of over 60% in size
Conditions: HEK 293 viability, ATP luminescence (CellTiter-Glo), 48-72 h; series mostly up to 115 µM
Excerpt: Cell-based phenotypic screening is a commonly used approach to discover biological pathways, novel drug targets, chemical probes and high-quality hit-to-lead molecules. Many hits identified from high-throughput screening campaign are ruled out through a series of follow-up potency, selectivity/specificity, and cytotoxicity assays. Prioritization of molecules with little or no cytotoxicity for a more in-depth downstream evaluation influence the future direction of projects, so cytotoxicity profiling of the screening libraries at early stage is essential for increasing the likelihood of candidate success. In this study, we analyzed results from a cell-based cytotoxicity screening campaign, comprising nearly 10,000 compounds in NCATS annotated libraries, and over 100,000 compounds in a diversity library, evaluated in four normal cell lines (HEK 293, NIH 3T3, CRL-7250 and HaCat) and a cancer cell line (KB 3-1, a HeLa subline) with overall screening outcomes, hit rates, pan-activity and selectivity. For the annotated library, we also examined the primary targets and mechanistic pathways regularly associated with cell death. To our knowledge, this is the first study to use high-throughput screening to profile large libraries for cytotoxicity assessment in both normal and cancer cell lines. In summary, the results generated here constitutes a valuable resource for the scientific community and provides insight on identifying cytotoxic compounds with particular mechanisms of action, and prioritizing compounds with suitable cytotoxicity profile for further evaluation.
HEK 293 cells were seeded into white 1536-well plates using a Multidrop Combi peristaltic dispenser (ThermoFisher, Waltham, MA) at a density of 250 cells/well in 5 uL of medium respectively. A pintool (Kalypsys) was used to transfer 23 nL of compound solution to the 1536-well assay plates. After 48 or 72 hr incubation at 37 degree Celsius, 5% CO2 and 95% humidity, 2.5 uL of CellTiter-Glo (Promega) was dispensed into each well using a dispenser (Aspect Automation, St. Paul, MN) with solenoid valves (Lee Valves, Westbrook CT). Plates were left at room temperature for 10 min before imaging the ATP-coupled luminescence using a ViewLux microplate imager (PerkinElmer, Waltham, MA).
In the case of O=C(NCC1CCOCC1)c1ccc2[nH]ccc2c1, the Potency is reported as “inactive”.
For COCc1cc(=O)n(CC(=O)Nc2ccc(C)cc2)c(N2CCOCC2)n1, the Potency was “inactive”.
For O=C(c1ccn[nH]1)N1CCC[C@H](n2c(=O)n(CC3CC3)c3cccnc32)C1, the Potency was “inactive”.
In the case of N#Cc1ccc(CN2CC3CCC(C2)N3c2ccc(C(F)(F)F)cc2)cc1, the Potency is reported as “inactive”.
With Cc1cc(C(=O)NCC2CCCN(Cc3nnc(-c4cccnc4)o3)C2)no1 (stereo not drawn) the Potency was “inactive”.
For Cc1ccc(CNC(=O)c2ccc3c(c2)N(C)C2CCCCN2C3=O)cc1C (stereo not drawn), the Potency was “inactive”.
In the case of NS(=O)(=O)c1ccc(F)c(C(=O)NCc2noc(-c3ccco3)n2)c1, the Potency is reported as “inactive”.
In the case of COCCn1c(C)nnc1-c1cc(-c2cccc(F)c2)ccn1, the Potency is reported as “inactive”.
For COc1ccccc1-c1cc(C(=O)NCc2cnn(C)c2)c2c(c1)N(C)CCO2, the Potency was “inactive”.
For Cn1ncc2c(C(=O)NCC#N)cc(-c3cccc(C(F)(F)F)c3)nc21, the Potency was “inactive”.
For CN1CCN(C(=O)CC2=C3CCCCC3NC2=O)CC1 (stereo not drawn), the Potency was “inactive”.
With CCOC(=O)C1CC1CN1CCCC12Cc1ccccc1CNC2=O (stereo not drawn) the Potency was “inactive”.
With CNC(=O)c1cc(C2CC2)nc2onc(C3CCCN(C(=O)C4CC4)C3)c12 (stereo not drawn) the Potency was “inactive”.
In the case of CNC(=O)c1cc[nH]c1C1CCCN(C(=O)Cc2c[nH]c3ccccc23)C1 (stereo not drawn), the Potency is reported as “inactive”.
In the case of O=C(Nc1ccc(Cl)cc1)C1CCN(C(=O)c2ncn3c2COC(c2ccc(F)cc2)C3)CC1 (stereo not drawn), the Potency is reported as “inactive”.
With Cn1ncc2c(C(=O)NCc3ccccc3)cc(-c3ccc(C(F)(F)F)cc3)nc21 the Potency was 79.4 µM (active).
For COc1cccc(CN2CCC(N3C(=O)c4c(c(C)nn4-c4ccccc4)C3C3CC3)CC2)c1 (stereo not drawn), the Potency was 35.5 µM (active).
With O=C(c1ccccc1F)N1CCC(c2nn(-c3ccc(Cl)cc3)c(=O)[nH]2)CC1 the Potency was 79.4 µM (active).
In the case of COc1cccc(-c2cc(C(=O)N3CCN(C(C)=O)CC3)c3cnn(C)c3n2)c1, the Potency is reported as “inactive”.
In the case of O=C(c1ccc(-n2cnnc2)cc1)N1CCC2(CCCO2)CC1, the Potency is reported as “inactive”.
With O=C(C1CCN([S+](=O)([O-])c2cccs2)CC1)N1CCC(c2nc3ncccc3[nH]2)CC1 the Potency was “inactive”.
For Cc1ccc(OCc2nc(C3CCN(C(=O)c4noc(C)c4CN4CCCCC4)CC3)no2)cc1, the Potency was 31.6 µM (active).
With COc1cccc(-c2ccnc3nc(Cc4cc(F)cc(F)c4)nn23)c1 the Potency was 39.8 µM (active).
With O=C(NCc1ccc(F)cc1)c1ccc2nnc(Cc3ccco3)n2c1 the Potency was “inactive”.
For O=C(C1CCc2nnc(C3CCN([S+](=O)([O-])c4ccccc4)CC3)n21)N1CCOCC1 (stereo not drawn), the Potency was “inactive”.
In the case of O=C(NCc1c[nH]c2ncccc12)c1ccccn1, the Potency is reported as “inactive”.
With COCCN1C(=O)c2cccn2CC1CNC(=O)c1ccccc1F (stereo not drawn) the Potency was “inactive”.
With COCCNC(=O)C1COC2(CCN(C(=O)c3ccc(F)cc3)CC2)N1C(=O)c1ccccc1C (stereo not drawn) the Potency was “inactive”.
For Cc1noc(C)c1[S+](=O)([O-])N1CCn2c(nnc2-c2ccccc2)C1, the Potency was “inactive”.
With CC1(C(=O)O)CCN(C(=O)C2CCCC2)CC1 the Potency was “inactive”.
For FC(F)(F)c1ccc(CN2CCn3c(nnc3-c3ccccc3)C2)cc1, the Potency was 89.1 µM (active).
With Cc1noc(C)c1[S+](=O)([O-])N1CCCC(C(=O)N2CCC(c3ccccc3)CC2)C1 (stereo not drawn) the Potency was 44.7 µM (active).
In the case of O=C(NCc1ccncc1)C1CC(=O)N(c2n[nH]c3cccc(F)c23)C1 (stereo not drawn), the Potency is reported as “inactive”.
In the case of CCNC(=O)c1cccnc1OC1CCN(C(=O)CC2CCCC2)C1 (stereo not drawn), the Potency is reported as “inactive”.
In the case of CCc1ocnc1C(=O)NC1CC(c2cc(N3CCC(O)C3)ncn2)C1 (stereo not drawn), the Potency is reported as “inactive”.
With CC1=C[C@@H](CNC(C)C)[C@H](C(C)C)C[C@H]1Cc1nnc(-c2ccc(N(C)C)cc2)o1 the Potency was 31.6 µM (active).
With Cc1ccc(N2Cc3c(NC4CCCCC4)ncnc3N(C)CC2=O)cc1 the Potency was “inactive”.
For COc1ccc(-n2nc(C3CCN(C(=O)c4ccc(Cl)nc4)CC3)[nH]c2=O)cc1, the Potency was “inactive”.
In the case of COc1ccc(-c2ccccc2C(=O)N2CCC(NC(=O)Cc3ccc(F)cc3)CC2)nn1, the Potency is reported as “inactive”.
In the case of CC(=O)NC[C@@H]1C=C(C)[C@H](CC(=O)N2CCCC2)C[C@H]1C(C)C, the Potency is reported as “inactive”.
In the case of COc1cc(C(=O)N2CCCN(S(C)(=O)=O)c3ccccc32)cc(OC)c1OC, the Potency is reported as “inactive”.
In the case of O=C(O)CCC(=O)N1Cc2[nH]cnc2C[C@H]1c1nc(-c2ccc3ccccc3c2)no1, the Potency is reported as “inactive”.
In the case of O=C1CCCCC(CNC(=O)c2ccncc2)N1 (stereo not drawn), the Potency is reported as “inactive”.
In the case of COCCn1c(=O)n([C@H]2CCCN(C(=O)c3ccccc3F)C2)c2ncccc21, the Potency is reported as “inactive”.
With CN1c2cc(C(=O)N3CCC(C(N)=O)CC3)ccc2C(=O)N2CCCCC21 (stereo not drawn) the Potency was “inactive”.
For COC[C@@H]1CN(Cc2c(C)n[nH]c2C)C[C@H]1c1nc(C)no1, the Potency was “inactive”.
For C=CCN1CCC2(CCC1=O)CN(Cc1ncc[nH]1)CCN2C (stereo not drawn), the Potency was “inactive”.
For O=C1CCCCC(CNC(=O)c2ccoc2)N1 (stereo not drawn), the Potency was “inactive”.
With COc1ccccc1N1CCN(C(=O)C2CCCN(C(=O)c3ccccc3)CCC(=O)NCC2)CC1 (stereo not drawn) the Potency was “inactive”.
For CCc1ccc(CNC(=O)C2c3ccccc3CC(=O)N2C(C)C)cc1 (stereo not drawn), the Potency was “inactive”.
With CNC(=O)N1CCCC1c1nc(C2CN(C(=O)c3nccn3C)C2)no1 (stereo not drawn) the Potency was “inactive”.
For O=C(CN1C(=O)NC2(CCOCC2)C1=O)Nc1cccc(Br)c1, the Potency was “inactive”.
For Cc1cc(C)n(CCC(=O)N[C@@H]2CN(S(C)(=O)=O)C[C@H]2CN(C)C)n1, the Potency was “inactive”.
For O=C(c1ccncc1)N1CCN(c2ccc(Cl)nn2)C(=O)C1, the Potency was “inactive”.
With CCCNC(=O)N(C1CCOCC1)C1CCN(C(=O)c2ccc(F)c(F)c2)CC1 the Potency was “inactive”.
For O=C(NCc1ccccn1)c1ccc2nccn2c1, the Potency was “inactive”.
In the case of Cc1noc(C)c1[S+](=O)([O-])N1CC(Oc2ccc(F)c(F)c2)C1, the Potency is reported as “inactive”.
In the case of O=C1Cc2c(-c3ccc(F)cc3F)n[nH]c2CN1Cc1ccccc1F, the Potency is reported as “inactive”.
For COc1cccc(-c2ccc(CN3CCCC3C(=O)NC3CCCCC3)cc2)c1 (stereo not drawn), the Potency was 44.7 µM (active).
For COc1cccc(N2CCN(C(=O)C3(c4ccc(NC(C)=O)cc4)CCC3)CC2)c1, the Potency was “inactive”.
With CCOCC(=O)N1CC(c2nc(CCOc3cccc(C)c3)no2)C1 the Potency was “inactive”.
With O=C(Nc1cnc(-c2cccc(Cl)c2)nc1)c1ccc(F)cc1 the Potency was 44.7 µM (active).
In the case of COCCOC1CCOC2(CCN(C(=O)C3(c4ccc(OC)cc4)CC3)CC2)C1 (stereo not drawn), the Potency is reported as “inactive”.
With COCc1ccc2c(c1)c(OC(C)(C)C(=O)N1CCN(C)CC1)nn2Cc1cccnc1 the Potency was “inactive”.
With Cn1nc(C(=O)N2CCC(N3C(=O)C(O)C34CCCCC4)CC2)c2ccccc21 (stereo not drawn) the Potency was “inactive”.
With O=[S+]([O-])(c1ccccc1)N1CCC2(CC(c3cccnc3)=NO2)C1 (stereo not drawn) the Potency was “inactive”.
For CCc1nc2c(c(-c3ccc(OC)cc3)n1)CCN(CC1CCCCC1)CC2, the Potency was “inactive”.
With COc1ccc(NC(=O)[C@@H]2C[C@@H](c3ccc(F)cc3)N(CCOc3ccccc3)C2)cn1 the Potency was 39.8 µM (active).
With COc1ccc(C(=O)N2CCCN(C(=O)C3CC3)C(c3ccccc3)CC(=O)NCC2)cn1 (stereo not drawn) the Potency was “inactive”.
For Cc1nc(N2CCC(NC(=O)c3ccc4c(c3)OCO4)CC2)cc(C(F)(F)F)n1, the Potency was “inactive”.
In the case of O=C(c1ccccc1F)N1CCC2(CC1)N(c1ccccc1)C(=O)CS2(=O)=O, the Potency is reported as “inactive”.
In the case of Cn1nccc1C(=O)N1CCCCCNC(=O)[C@@H]2CCC[C@@H]21, the Potency is reported as “inactive”.
For CCOc1ccccc1NC(=O)CN1C(=O)C(c2ccccc2)=NC12CCCC2, the Potency was 79.4 µM (active).
With Cc1nn(-c2ccc(C(C)C)cc2)c(C)c1[C@@H]1C=C[C@@H](NC(=O)Nc2ccccc2)C1 the Potency was 39.8 µM (active).
With Cc1ccc(C(=O)N2CCC(CCC(=O)N3CCc4ccccc4C3)CC2)cc1 the Potency was 44.7 µM (active).
For CCOc1nccnc1NC1CCN(C(=O)c2cccnc2)CC1, the Potency was “inactive”.
With Cc1cc2cccc(-c3nc(C4CCOC4)nn3CC(=O)O)c2o1 (stereo not drawn) the Potency was “inactive”.
In the case of COc1ccccc1C(=O)NCC1Cn2cccc2C(=O)N1Cc1cccnc1 (stereo not drawn), the Potency is reported as “inactive”.
For O=C(NCc1ccncc1)C1CCN(C(=O)N2CC3CC(C2)[C@H]2CCCC(=O)N2C3)CC1 (stereo partly drawn), the Potency was “inactive”.
With COc1ccc(-c2nc(C)nc3c2CN([S+](C)(=O)[O-])CC3)cc1 the Potency was “inactive”.
In the case of Cn1ccc(Nc2nccc3c(=O)cc(-c4ccccn4)oc23)n1, the Potency is reported as “inactive”.
In the case of O=C1CCN(C(=O)C2COc3ccccc3O2)CCOCCN1 (stereo not drawn), the Potency is reported as “inactive”.
With O=C(NCc1ccccc1)[C@@H]1Cc2nc[nH]c2CN1Cc1cccc(OC(F)(F)F)c1 the Potency was 70.8 µM (active).
For COc1ccc(C(=O)N[C@@H]2CCC[C@@H]2C(=O)NCc2ccc3c(c2)OCO3)cc1, the Potency was “inactive”.
In the case of O=C(Cn1cccc1-c1nc(-c2ccc(F)cc2)no1)Nc1cc(F)cc(F)c1, the Potency is reported as “inactive”.
With COc1ccc(C)cc1NC(=O)CN1C(=O)NC(c2ccccc2Cl)C2=C1COC2=O (stereo not drawn) the Potency was “inactive”.
With COCCNC(=O)N1CCc2nn(Cc3ccccc3)c(=O)n2CC1 the Potency was “inactive”.
For COc1cccc(CN2CC[C@@](C)(O)[C@H](N3CCCC3)C2)c1, the Potency was “inactive”.
In the case of O=C(CCC1CCCC1)N1CCC2(CC1)CC(O)CCO2 (stereo not drawn), the Potency is reported as “inactive”.
For COc1ccc(S(=O)(=O)N2[C@@H]3CC[C@H]2CC(NC(=O)c2ccncc2)C3)cc1 (stereo partly drawn), the Potency was “inactive”.
In the case of Cc1ccc(-c2ccc3nnc(CNC(=O)c4ccncc4)n3n2)cc1C, the Potency is reported as “inactive”.
For O=C(c1cccc(Cl)c1)N1CCC(C(=O)N2CCCC(c3nc4ccncc4[nH]3)C2)CC1 (stereo not drawn), the Potency was “inactive”.
In the case of O=C(NCCCc1ccccc1)c1n[nH]c2c1CN(C(=O)C1CC1)CC2, the Potency is reported as 11.2 µM (active).
With COc1ccc(C2Cn3cnc(C(=O)N4CCC(C(=O)NCc5cccc(F)c5)CC4)c3CO2)cc1 (stereo not drawn) the Potency was “inactive”.
In the case of CN(C)c1ccc2ncc(Nc3ccccc3F)n2n1, the Potency is reported as 112 µM (active).
With COCCOCc1nc(C2CCN(C(=O)c3ccncc3)CC2)no1 the Potency was “inactive”.
For CC1=C[C@@H](CNC2CC2)[C@H](C(C)C)C[C@H]1Cc1nnc(-c2ccc(C)cc2)o1, the Potency was 50.1 µM (active).
In the case of CCCN1C(=O)C(CC(=O)NC2CCCC2)Sc2ncccc21 (stereo not drawn), the Potency is reported as “inactive”.
